This note sets out measurements from PMC7862700, “An all-to-all approach to the identification of sequence-specific readers for epigenetic DNA modifications on cytosine”.

Test in all cases: DAPPL (digital affinity profiling via proximity ligation, sequencing); 10 mM Tris-HCl pH 7.5, 50 mM NaCl, 1 mM DTT, 4% glycerol, room temperature, 30 min; GST-TFs on glutathione beads, 16-mer random dsDNA library, 0.1% formaldehyde crosslink after washing; high values mean tight binding
Conditions in all cases: protein: recombinant; tags: N-terminal GST; dsDNA, one strand shown

In one assay the target is T1, FLI1 (Homo sapiens, UniProt Q01543 1-452).
T1 sequence: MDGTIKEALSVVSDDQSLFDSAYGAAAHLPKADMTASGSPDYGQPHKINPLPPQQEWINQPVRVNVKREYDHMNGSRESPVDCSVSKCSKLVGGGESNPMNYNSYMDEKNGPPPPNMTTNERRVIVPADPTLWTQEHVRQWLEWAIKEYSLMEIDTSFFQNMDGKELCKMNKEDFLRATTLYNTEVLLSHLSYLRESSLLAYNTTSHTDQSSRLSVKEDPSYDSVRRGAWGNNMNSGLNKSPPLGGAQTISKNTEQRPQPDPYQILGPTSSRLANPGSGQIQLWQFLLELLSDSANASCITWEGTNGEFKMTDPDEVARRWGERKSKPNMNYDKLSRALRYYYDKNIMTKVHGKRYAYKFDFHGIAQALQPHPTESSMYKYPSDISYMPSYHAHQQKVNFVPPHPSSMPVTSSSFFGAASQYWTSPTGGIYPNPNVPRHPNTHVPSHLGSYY
The procedure, abridged: (§1)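 After expression in yeast as GST fusions, human transcription factors were bound to glutathione beads, DNA-barcoded and mixed with a tag-only sample. The pools were incubated with 200 nmole of a 16-mer random double-stranded DNA library in Tris/NaCl/DTT/glycerol buffer (30 min, room temperature), washed and crosslinked with 0.1% formaldehyde. Proximity ligation with BsaI/T4 ligase ran for 1 h at 37 °C, before PCR amplification and sequencing on an Illumina NextSeq500. Binding signal is a hexamer's read frequency for a factor divided by its frequency for the tag-only sample.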

The target in a further assay is T2, ELK1 (Homo sapiens, UniProt P19419 1-428).
T2 sequence: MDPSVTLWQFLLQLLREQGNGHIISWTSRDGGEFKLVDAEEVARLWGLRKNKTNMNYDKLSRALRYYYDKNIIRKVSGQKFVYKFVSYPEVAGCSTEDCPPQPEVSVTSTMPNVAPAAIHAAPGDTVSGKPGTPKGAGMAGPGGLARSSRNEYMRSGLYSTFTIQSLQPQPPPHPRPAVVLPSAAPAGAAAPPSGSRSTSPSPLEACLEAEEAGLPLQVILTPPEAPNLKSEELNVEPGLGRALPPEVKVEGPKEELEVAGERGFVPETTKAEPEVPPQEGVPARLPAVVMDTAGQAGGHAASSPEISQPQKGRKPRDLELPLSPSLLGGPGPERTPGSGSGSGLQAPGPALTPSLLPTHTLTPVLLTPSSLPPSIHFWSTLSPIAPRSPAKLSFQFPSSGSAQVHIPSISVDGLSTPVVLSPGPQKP
The procedure, abridged:
as §1

The target in the next assay is T3, GABPA (Homo sapiens, UniProt Q06546 1-454).
T3 sequence: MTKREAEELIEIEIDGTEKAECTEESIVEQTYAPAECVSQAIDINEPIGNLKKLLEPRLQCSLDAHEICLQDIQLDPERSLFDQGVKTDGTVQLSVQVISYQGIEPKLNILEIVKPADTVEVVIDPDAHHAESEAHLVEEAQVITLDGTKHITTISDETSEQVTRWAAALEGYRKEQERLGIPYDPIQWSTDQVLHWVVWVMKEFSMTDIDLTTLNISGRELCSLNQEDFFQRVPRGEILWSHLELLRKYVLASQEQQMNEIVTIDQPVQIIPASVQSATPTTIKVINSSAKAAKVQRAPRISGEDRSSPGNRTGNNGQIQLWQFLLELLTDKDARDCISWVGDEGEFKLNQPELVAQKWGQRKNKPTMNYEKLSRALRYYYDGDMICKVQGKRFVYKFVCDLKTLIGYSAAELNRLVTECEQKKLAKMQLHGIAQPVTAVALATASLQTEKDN
The procedure, abridged: as §1

The target in a further assay is T4, ERG (Homo sapiens, UniProt P11308 1-479).
T4 sequence: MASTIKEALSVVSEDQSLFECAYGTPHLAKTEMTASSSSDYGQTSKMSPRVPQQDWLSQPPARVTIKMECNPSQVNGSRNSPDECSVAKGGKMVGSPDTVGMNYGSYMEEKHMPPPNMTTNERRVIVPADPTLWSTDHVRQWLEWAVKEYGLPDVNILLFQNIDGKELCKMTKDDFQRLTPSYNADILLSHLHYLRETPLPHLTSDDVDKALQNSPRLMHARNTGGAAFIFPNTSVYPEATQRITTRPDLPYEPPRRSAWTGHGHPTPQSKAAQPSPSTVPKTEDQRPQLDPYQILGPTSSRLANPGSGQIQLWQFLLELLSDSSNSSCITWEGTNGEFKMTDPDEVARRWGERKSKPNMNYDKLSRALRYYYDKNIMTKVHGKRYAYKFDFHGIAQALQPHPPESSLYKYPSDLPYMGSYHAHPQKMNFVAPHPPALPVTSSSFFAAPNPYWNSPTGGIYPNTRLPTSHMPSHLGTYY
The procedure, abridged:
as §1

A further assay has as its target ELF1 (Homo sapiens, UniProt P32519 1-619). The procedure, abridged:
as §1

A further assay has as its target T5, EHF (Homo sapiens, UniProt Q9NZC4 1-300).
T5 sequence: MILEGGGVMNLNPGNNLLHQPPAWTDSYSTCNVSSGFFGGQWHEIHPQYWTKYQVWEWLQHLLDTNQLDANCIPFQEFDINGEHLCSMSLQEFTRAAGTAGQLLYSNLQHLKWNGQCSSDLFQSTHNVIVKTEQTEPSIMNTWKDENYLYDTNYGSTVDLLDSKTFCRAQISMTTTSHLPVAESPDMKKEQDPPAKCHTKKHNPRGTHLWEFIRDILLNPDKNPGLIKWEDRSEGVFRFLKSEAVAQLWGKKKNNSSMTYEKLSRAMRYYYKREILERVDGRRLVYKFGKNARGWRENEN
The procedure, abridged:
as §1

The next assay addresses SPI1 (Homo sapiens, UniProt P17947 1-270). The procedure, abridged: as §1
In another assay the target is SPIB (Homo sapiens, UniProt Q01892 1-262). The procedure, abridged:
as §1

A further assay deals with T6, ELK3 (Homo sapiens, UniProt P41970 1-407).
T6 sequence: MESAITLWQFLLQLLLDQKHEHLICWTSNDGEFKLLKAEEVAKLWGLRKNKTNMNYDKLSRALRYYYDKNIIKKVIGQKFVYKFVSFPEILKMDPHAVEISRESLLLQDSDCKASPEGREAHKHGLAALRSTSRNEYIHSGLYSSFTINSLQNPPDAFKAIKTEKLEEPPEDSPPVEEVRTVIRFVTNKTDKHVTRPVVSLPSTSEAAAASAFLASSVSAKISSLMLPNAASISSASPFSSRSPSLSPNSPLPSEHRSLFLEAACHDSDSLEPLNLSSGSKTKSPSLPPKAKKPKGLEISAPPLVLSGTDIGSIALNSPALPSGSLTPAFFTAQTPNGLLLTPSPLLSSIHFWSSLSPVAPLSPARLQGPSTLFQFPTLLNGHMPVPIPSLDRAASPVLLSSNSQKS
The procedure, abridged: as §1

The target in the next assay is T7, FEV (Homo sapiens, UniProt Q99581 1-238).
T7 sequence: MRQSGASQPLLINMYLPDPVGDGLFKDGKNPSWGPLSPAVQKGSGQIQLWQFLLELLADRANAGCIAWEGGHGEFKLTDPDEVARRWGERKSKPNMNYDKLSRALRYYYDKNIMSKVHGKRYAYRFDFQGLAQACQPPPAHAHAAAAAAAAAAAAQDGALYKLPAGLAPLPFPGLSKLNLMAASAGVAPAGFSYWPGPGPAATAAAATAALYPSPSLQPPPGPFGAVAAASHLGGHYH
The procedure, abridged: as §1

In the next assay the target is ETV5 (Homo sapiens, UniProt P41161 1-510). The procedure, abridged: as §1
Chain of ETV5 (P41161 whole entry): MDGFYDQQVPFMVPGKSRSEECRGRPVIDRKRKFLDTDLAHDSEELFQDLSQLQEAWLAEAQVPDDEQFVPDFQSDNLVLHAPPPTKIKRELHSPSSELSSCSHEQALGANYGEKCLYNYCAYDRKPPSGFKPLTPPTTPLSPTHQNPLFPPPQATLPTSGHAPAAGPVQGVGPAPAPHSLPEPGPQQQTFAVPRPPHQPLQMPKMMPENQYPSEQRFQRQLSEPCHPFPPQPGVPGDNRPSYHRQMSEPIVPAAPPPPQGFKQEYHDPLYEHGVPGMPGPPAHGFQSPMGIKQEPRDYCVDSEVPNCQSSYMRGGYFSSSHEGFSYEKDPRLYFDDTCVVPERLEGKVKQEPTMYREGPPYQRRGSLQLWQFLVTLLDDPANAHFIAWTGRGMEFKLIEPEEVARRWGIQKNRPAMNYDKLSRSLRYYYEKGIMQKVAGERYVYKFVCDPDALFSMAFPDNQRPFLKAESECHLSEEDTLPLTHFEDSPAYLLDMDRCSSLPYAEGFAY
A further assay deals with T8, SPIC (Homo sapiens, UniProt Q8N5J4 1-248).
T8 sequence: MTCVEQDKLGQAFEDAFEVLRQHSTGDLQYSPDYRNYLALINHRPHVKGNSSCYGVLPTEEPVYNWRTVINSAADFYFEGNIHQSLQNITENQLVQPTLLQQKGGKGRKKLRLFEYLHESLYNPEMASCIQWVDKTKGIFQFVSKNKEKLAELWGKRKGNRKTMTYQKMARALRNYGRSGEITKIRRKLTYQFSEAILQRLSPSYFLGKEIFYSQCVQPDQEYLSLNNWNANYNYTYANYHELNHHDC
The procedure, abridged:
as §1

A further assay deals with ELF4 (Homo sapiens, UniProt Q99607 1-663). The procedure, abridged:
as §1

In another assay the target is ETV1 (Homo sapiens, UniProt P50549 1-477). The procedure, abridged:
as §1

In the next assay the target is T9, ERF (Homo sapiens, UniProt P50548 1-548).
T9 sequence: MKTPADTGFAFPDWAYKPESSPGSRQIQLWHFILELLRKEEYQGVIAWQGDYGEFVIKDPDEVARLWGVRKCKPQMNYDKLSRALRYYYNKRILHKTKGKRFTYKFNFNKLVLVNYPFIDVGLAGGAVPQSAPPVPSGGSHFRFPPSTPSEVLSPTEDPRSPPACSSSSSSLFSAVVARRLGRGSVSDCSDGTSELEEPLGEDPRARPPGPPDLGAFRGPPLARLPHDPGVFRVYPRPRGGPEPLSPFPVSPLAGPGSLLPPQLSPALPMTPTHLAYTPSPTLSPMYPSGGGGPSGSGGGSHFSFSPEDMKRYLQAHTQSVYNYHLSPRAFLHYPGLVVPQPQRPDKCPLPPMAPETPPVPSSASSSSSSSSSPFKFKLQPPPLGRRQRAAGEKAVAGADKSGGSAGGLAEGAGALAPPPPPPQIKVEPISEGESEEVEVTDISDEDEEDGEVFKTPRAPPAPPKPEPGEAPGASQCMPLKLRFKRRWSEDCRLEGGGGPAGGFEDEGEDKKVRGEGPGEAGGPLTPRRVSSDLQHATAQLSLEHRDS
The procedure, abridged: as §1

The next assay concerns the target T10, ETS2 (Homo sapiens, UniProt P15036 1-469).
T10 sequence: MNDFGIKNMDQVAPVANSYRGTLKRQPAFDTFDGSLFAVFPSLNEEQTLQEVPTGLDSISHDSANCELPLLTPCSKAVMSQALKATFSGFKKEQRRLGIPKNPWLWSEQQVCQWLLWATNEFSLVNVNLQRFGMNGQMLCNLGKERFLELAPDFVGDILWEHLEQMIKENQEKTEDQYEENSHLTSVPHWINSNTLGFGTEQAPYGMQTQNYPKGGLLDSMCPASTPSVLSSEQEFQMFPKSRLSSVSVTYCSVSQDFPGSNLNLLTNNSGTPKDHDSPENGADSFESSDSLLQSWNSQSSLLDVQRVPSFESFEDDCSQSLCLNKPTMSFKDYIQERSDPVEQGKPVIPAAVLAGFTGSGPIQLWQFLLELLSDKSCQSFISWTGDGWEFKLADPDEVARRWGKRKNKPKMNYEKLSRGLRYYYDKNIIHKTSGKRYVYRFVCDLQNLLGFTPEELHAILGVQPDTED
The procedure, abridged:
as §1

A further assay has as its target T11, ELF5 (Homo sapiens, UniProt Q9UKW6-2 1-255).
T11 sequence: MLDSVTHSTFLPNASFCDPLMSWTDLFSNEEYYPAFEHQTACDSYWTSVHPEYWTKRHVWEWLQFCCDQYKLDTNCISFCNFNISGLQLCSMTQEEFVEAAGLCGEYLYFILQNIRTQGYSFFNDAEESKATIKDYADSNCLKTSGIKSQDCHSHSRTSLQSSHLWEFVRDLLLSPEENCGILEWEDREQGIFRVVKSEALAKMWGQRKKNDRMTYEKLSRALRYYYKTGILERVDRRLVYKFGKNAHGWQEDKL
The procedure, abridged: as §1

The target of a further assay is T12, ETV3 (Homo sapiens, UniProt P41162-2 1-143).
T12 sequence: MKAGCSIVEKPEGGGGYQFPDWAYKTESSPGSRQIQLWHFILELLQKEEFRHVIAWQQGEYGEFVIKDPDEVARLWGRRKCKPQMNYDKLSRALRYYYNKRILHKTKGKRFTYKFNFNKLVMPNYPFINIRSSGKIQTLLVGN
The procedure, abridged:
as §1

The target of another assay is ETV6 (Homo sapiens, UniProt P41212 1-452). The procedure, abridged:
as §1

Chain of ELF1 (P32519 whole entry): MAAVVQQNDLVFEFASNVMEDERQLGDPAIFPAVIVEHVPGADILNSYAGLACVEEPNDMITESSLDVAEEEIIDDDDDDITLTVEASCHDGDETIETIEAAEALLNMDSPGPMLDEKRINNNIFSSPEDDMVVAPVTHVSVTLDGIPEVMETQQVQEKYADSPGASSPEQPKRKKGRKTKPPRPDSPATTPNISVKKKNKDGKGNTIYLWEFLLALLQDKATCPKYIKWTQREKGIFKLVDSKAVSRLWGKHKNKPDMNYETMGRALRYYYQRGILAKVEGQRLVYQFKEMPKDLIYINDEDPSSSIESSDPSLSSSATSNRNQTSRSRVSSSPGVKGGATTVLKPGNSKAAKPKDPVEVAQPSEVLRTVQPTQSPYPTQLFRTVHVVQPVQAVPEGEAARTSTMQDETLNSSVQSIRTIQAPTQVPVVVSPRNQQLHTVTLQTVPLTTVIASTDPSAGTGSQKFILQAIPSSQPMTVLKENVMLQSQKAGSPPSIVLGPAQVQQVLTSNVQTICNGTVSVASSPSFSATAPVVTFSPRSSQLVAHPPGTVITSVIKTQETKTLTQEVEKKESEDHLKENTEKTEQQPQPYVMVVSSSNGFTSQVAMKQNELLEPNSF
Chain of SPIB (Q01892 whole entry): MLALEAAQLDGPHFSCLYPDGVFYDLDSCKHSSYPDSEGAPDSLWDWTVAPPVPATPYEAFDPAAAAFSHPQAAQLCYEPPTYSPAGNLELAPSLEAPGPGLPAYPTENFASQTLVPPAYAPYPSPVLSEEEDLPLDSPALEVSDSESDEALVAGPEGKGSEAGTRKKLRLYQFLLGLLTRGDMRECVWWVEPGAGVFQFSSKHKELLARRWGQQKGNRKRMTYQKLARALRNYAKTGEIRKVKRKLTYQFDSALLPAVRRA
Chain of ELF4 (Q99607 whole entry): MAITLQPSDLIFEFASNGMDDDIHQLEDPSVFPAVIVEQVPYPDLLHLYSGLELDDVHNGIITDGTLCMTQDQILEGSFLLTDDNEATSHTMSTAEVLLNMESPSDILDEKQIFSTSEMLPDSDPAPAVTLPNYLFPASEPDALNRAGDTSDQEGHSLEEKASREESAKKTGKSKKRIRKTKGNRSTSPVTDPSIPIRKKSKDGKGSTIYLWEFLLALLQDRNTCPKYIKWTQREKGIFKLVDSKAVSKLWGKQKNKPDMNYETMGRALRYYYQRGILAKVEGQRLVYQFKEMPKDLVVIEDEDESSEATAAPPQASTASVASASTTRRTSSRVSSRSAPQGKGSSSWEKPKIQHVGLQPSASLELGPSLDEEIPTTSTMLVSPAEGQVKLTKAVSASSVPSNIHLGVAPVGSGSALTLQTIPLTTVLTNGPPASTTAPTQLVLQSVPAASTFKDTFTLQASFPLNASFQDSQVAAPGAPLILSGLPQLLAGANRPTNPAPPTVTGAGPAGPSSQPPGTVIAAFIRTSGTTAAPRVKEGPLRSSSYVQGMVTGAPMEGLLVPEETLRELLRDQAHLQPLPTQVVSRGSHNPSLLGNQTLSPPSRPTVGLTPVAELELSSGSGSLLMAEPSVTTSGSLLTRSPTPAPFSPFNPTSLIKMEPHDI
Chain of ETV1 (P50549 whole entry): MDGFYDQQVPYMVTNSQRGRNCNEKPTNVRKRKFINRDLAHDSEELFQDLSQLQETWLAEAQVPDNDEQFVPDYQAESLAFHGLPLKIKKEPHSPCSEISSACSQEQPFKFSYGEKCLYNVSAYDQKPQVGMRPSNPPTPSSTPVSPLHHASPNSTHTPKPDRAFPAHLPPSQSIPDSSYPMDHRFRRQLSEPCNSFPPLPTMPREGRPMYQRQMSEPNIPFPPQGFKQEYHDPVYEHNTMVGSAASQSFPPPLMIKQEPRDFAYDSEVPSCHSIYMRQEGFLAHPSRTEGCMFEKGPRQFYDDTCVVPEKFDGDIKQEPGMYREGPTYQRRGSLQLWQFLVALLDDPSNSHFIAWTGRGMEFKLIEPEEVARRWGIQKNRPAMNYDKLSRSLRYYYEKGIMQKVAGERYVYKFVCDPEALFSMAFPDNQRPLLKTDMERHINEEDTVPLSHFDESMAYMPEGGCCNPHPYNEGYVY
Chain of ETV6 (P41212 whole entry): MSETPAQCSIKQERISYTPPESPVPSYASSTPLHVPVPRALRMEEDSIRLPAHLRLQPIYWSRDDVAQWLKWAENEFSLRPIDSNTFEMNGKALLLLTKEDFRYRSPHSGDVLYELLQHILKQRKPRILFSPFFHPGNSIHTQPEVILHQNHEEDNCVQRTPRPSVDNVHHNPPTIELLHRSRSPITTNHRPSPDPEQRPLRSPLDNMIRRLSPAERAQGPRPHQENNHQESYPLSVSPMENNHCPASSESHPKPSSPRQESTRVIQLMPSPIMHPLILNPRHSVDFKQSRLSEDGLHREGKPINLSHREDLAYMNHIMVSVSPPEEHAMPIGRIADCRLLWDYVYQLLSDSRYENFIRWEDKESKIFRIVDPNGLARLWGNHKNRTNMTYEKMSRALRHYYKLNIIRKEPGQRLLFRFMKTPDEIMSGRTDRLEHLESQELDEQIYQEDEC

ATGCCG: the binding signal was 1.12 fold enrichment (6-mer frequency, TF over GST control) with FLI1; 1.13 fold enrichment (6-mer frequency, TF over GST control) with ELK1; 1.09 fold enrichment (6-mer frequency, TF over GST control) with GABPA; 1.12 fold enrichment (6-mer frequency, TF over GST control) with ERG; 1.09 fold enrichment (6-mer frequency, TF over GST control) with ELF1; 1.16 fold enrichment (6-mer frequency, TF over GST control) in the assay with EHF. The binding signal with SPI1 is 1.13 fold enrichment (6-mer frequency, TF over GST control); in the assay with SPIB, 1.17 fold enrichment (6-mer frequency, TF over GST control); with ELK3 it was 1.07 fold enrichment (6-mer frequency, TF over GST control); with FEV it was 1.16 fold enrichment (6-mer frequency, TF over GST control); in the assay with ETV5 it was 1.15 fold enrichment (6-mer frequency, TF over GST control); with SPIC it was 1.17 fold enrichment (6-mer frequency, TF over GST control). The binding signal in the assay with ELF4 was 1.19 fold enrichment (6-mer frequency, TF over GST control); with ETV1, 1.11 fold enrichment (6-mer frequency, TF over GST control); with ERF, 1.01 fold enrichment (6-mer frequency, TF over GST control); with ETS2, 1.08 fold enrichment (6-mer frequency, TF over GST control); in the assay with ELF5 it was 1.13 fold enrichment (6-mer frequency, TF over GST control); in the assay with ETV3, 1.24 fold enrichment (6-mer frequency, TF over GST control). Also, the binding signal with ETV6 is 1.15 fold enrichment (6-mer frequency, TF over GST control).
